ChEMBL document CHEMBL5606460, “ASAP - DENV-2 NS2B-NS3 protease fluorescence single point” (2024)
The whole screen tested about 2,000 compounds, of which about 110 (5.5%) showed an effect of 50% or more. Many of the other results were omitted from the sample, so strong results are more common in it than they were.

Biological target: Genome polyprotein (dengue virus type 2) (UniProt P29990)
[1] = Thailand/16681/1984, Concentration 25.0 uM, Number of replicates 1.0

Q: How did the inhibition (Thailand/16681/1984, Concentration 49.95 uM, Number of replicates 2.0, Standard deviation 0.772673116128399 %) turn out when `Cc1cc(CO)c2cccc(CC(=O)N3CC4(CCCOC4)C3)c2n1` was run?
A: -6.59%

Q: What about the inhibition (Thailand/16681/1984, Concentration 99.9 uM, Number of replicates 2.0, Standard deviation 1.1105448445025274 %) of the same compound?
A: -6.27%

Q: What does the source list for `CC(C)(CO)NC(=O)c1cc(Cl)cc(NC(=O)c2cc(-c3ccc(Cl)cc3)n[nH]2)c1`?
A: inhibition (Thailand/16681/1984, Concentration 49.5 uM, Number of replicates 2.0, Standard deviation 0.12694171370832513 %): 1.06%; inhibition (Thailand/16681/1984, Concentration 99.01 uM, Number of replicates 2.0, Standard deviation 0.3683389265193805 %): 1.45%; inhibition (Thailand/16681/1984, Concentration 198.0 uM, Number of replicates 2.0, Standard deviation 0.21850629000727306 %): 2.52%

Q: Which inhibition (Thailand/16681/1984, Concentration 49.95 uM, Number of replicates 2.0, Standard deviation 2.1984135254678594 %) does the source give for `Cc1cc(CO)c2cccc(C[C@H](NC(=O)C(=O)c3ccco3)C(=O)O)c2n1` here?
A: 1.13%

Q: And the inhibition (Thailand/16681/1984, Concentration 99.9 uM, Number of replicates 2.0, Standard deviation 0.8113996635889369 %)?
A: 5.56%

Q: With `c1ccc2c(CN3CCC(c4c[nH]c5cccnc45)CC3)n[nH]c2c1` as the compound, how does the inhibition (Thailand/16681/1984, Concentration 49.5 uM, Number of replicates 2.0, Standard deviation 0.8795107409501791 %) read?
A: 2.18%

Q: And the inhibition (Thailand/16681/1984, Concentration 99.01 uM, Number of replicates 2.0, Standard deviation 0.8626664157680123 %)?
A: 3.05%

Q: And the inhibition (Thailand/16681/1984, Concentration 198.0 uM, Number of replicates 2.0, Standard deviation 1.2603111418750788 %)?
A: 5.34%

Q: Which results are given for `Cc1cc(CO)c2cccc(C[C@H](NC(=O)C[C@H]3CCCN3)C(=O)O)c2n1`?
A: inhibition (Thailand/16681/1984, Concentration 49.95 uM, Number of replicates 2.0, Standard deviation 0.0013512279632592627 %): 3.5%; inhibition (Thailand/16681/1984, Concentration 99.9 uM, Number of replicates 2.0, Standard deviation 1.378906641613337 %): 9%

Q: What does the source list for `Cc1cnccc1NC(=O)c1cc(C2CCC2)n(C)c1C`?
A: inhibition (Thailand/16681/1984, Concentration 49.5 uM, Number of replicates 2.0, Standard deviation 0.7067686370209446 %): 0.618%; inhibition (Thailand/16681/1984, Concentration 99.01 uM, Number of replicates 2.0, Standard deviation 0.7459418989288495 %): 1.95%; inhibition (Thailand/16681/1984, Concentration 198.0 uM, Number of replicates 2.0, Standard deviation 0.11875700646175207 %): 4.33%

Q: With `N#Cc1cccc(-c2nc3c(C(=O)NCc4ccccc4)cc(Cl)cc3[nH]2)c1` as the compound, how does the inhibition (Thailand/16681/1984, Concentration 99.5 uM, Number of replicates 2.0, Standard deviation 0.16663009439873022 %) read?
A: -4.99%

Q: And the inhibition (Thailand/16681/1984, Concentration 295.6 uM, Number of replicates 2.0, Standard deviation 26.28702583112172 %)?
A: 8.64%

Q: Which inhibition (Thailand/16681/1984, Concentration 99.5 uM, Number of replicates 2.0, Standard deviation 2.321247122631555 %) does the source give for `N#Cc1cccc(-c2nc3c(C(=O)NCc4cccnc4)cc(Cl)cc3[nH]2)c1` here?
A: 6.57%

Q: And the inhibition (Thailand/16681/1984, Concentration 295.6 uM, Number of replicates 2.0, Standard deviation 6.98688470817418 %)?
A: 38.2%

Q: How did the inhibition (Thailand/16681/1984, Concentration 99.5 uM, Number of replicates 2.0, Standard deviation 0.13306805316732315 %) turn out when `O=C(Nc1ccc2c(c1)CNC2)c1cc(Cl)cc2[nH]c(-c3cc(C4CC4)[nH]n3)nc12` was run?
A: 94.6%

Q: And the inhibition (Thailand/16681/1984, Concentration 295.6 uM, Number of replicates 2.0, Standard deviation 0.23606011523727233 %)?
A: 88.6%

Q: `N#Cc1cccc(-c2nc3c(C(=O)Nc4cccnc4)cc(Cl)cc3[nH]2)c1` was tested. Which inhibition (Thailand/16681/1984, Concentration 99.5 uM, Number of replicates 2.0, Standard deviation 0.04165727071859149 %) did it give?
A: 7.45%

Q: What about the inhibition (Thailand/16681/1984, Concentration 295.6 uM, Number of replicates 2.0, Standard deviation 4.418006643102565 %) of the same compound?
A: 20.3%

Q: With `N#Cc1cccc(-c2nc3c(C(=O)Nc4ccccc4)cc(Cl)cc3[nH]2)c1` as the compound, how does the inhibition (Thailand/16681/1984, Concentration 99.5 uM, Number of replicates 2.0, Standard deviation 7.963520922762683 %) read?
A: 14.4%

Q: What about the inhibition (Thailand/16681/1984, Concentration 295.6 uM, Number of replicates 2.0, Standard deviation 58.7613445679075 %) of the same compound?
A: 56.6%

Q: With `N#Cc1cccc(-c2nc3c(C(=O)Nc4ccncc4)cc(Cl)cc3[nH]2)c1` as the compound, how does the inhibition (Thailand/16681/1984, Concentration 99.5 uM, Number of replicates 2.0, Standard deviation 0.8007493235576281 %) read?
A: 6.92%

Q: And the inhibition (Thailand/16681/1984, Concentration 295.6 uM, Number of replicates 2.0, Standard deviation 3.318711635404566 %)?
A: 36.2%

Q: How did the inhibition (Thailand/16681/1984, Concentration 99.5 uM, Number of replicates 2.0, Standard deviation 1.6408381783405366 %) turn out when `CC(C)NC(=O)[C@H](Nc1ccc2c(c1)CNC2)c1cc(Cl)cc2[nH]c(-c3ccccc3)nc12` was run?
A: 91.5%

Q: And the inhibition (Thailand/16681/1984, Concentration 295.6 uM, Number of replicates 2.0, Standard deviation 0.018514941963441705 %)?
A: 97.4%

Q: Which inhibition (Thailand/16681/1984, Concentration 99.5 uM, Number of replicates 2.0, Standard deviation 0.07636874080258764 %) does the source give for `CCc1ccc(-c2nc3c(C(=O)Nc4ccc5c(c4)CNC5)cc(Cl)cc3[nH]2)cc1` here?
A: 91.5%

Q: And the inhibition (Thailand/16681/1984, Concentration 295.6 uM, Number of replicates 2.0, Standard deviation 0.5542721932424032 %)?
A: 83.9%

Q: Which results are given for `CCc1ccc(-c2ccccc2C(=O)Nc2cnn(C)c2)c(F)c1`?
A: inhibition (Thailand/16681/1984, Concentration 49.5 uM, Number of replicates 2.0, Standard deviation 0.8455770066617545 %): -0.985%; inhibition (Thailand/16681/1984, Concentration 99.01 uM, Number of replicates 2.0, Standard deviation 1.2261793384720772 %): -0.538%; inhibition (Thailand/16681/1984, Concentration 198.0 uM, Number of replicates 2.0, Standard deviation 2.01798052784263 %): 0.736%

Q: Which inhibition (Thailand/16681/1984, Concentration 49.5 uM, Number of replicates 2.0, Standard deviation 1.7362397615810676 %) does the source give for `CCn1ncc(-c2ccccc2C(=O)Nc2cnn(C)c2)c1F` here?
A: -3.37%

Q: And the inhibition (Thailand/16681/1984, Concentration 99.01 uM, Number of replicates 2.0, Standard deviation 3.5632406540879202 %)?
A: -3.71%

Q: And the inhibition (Thailand/16681/1984, Concentration 198.0 uM, Number of replicates 2.0, Standard deviation 2.004108271976906 %)?
A: -1.89%

Q: With `COc1c(Cl)cccc1NC(=O)C1CCN(c2ccc(C=O)cc2)CC1` as the compound, how does the inhibition [1] read?
A: 13.9%

Q: For `C[C@H]1CCC[C@H](C)N1CCNC(=O)C1CCN(c2ccc(C=O)cc2)CC1`, which inhibition [1] is on record?
A: 12.4%

Q: What does the source list for `CNC(=O)c1cn(C[C@H]2CCCN2C(=O)c2cccc3ncsc23)nn1`?
A: inhibition (Thailand/16681/1984, Concentration 49.5 uM, Number of replicates 2.0, Standard deviation 0.1358580059513503 %): 0.293%; inhibition (Thailand/16681/1984, Concentration 99.01 uM, Number of replicates 2.0, Standard deviation 0.18464096005398162 %): 0.707%; inhibition (Thailand/16681/1984, Concentration 198.0 uM, Number of replicates 2.0, Standard deviation 0.18359188284769695 %): 0.879%

Q: With `O=Cc1ccc(N2CCC(C(=O)NCc3ccc(Br)s3)CC2)cc1` as the compound, how does the inhibition [1] read?
A: 12.4%

Q: What does the source list for `Cn1ncc2c(C(=O)Nc3ccc4c(c3)CNC4)cc(-c3cccnc3)nc21`?
A: inhibition (Thailand/16681/1984, Concentration 99.5 uM, Number of replicates 2.0, Standard deviation 0.6966055883154065 %): -0.716%; inhibition (Thailand/16681/1984, Concentration 295.6 uM, Number of replicates 2.0, Standard deviation 0.8690208118243027 %): 16.8%
